Hits are enriched below; roughly 11% of the tested compounds scored in any of these assays.
HPGD block = blocks human HPGD enzyme activity; purified HPGD, NADH fluorescence kinetic, PGE2 substrate; Potency, µM, for inactives: top-dose activity change, negative = inhibition, most hits filed as inhibitors; 4.3% of 150,000 active; active = well fitted inhibition curve with a large enough effect, not every such curve was filed as active; inconclusive = small, poorly fitted or top-dose-only effect, or another doubt; inactive = no such curve, though single readings can be large or run the other way; note: potency is the fitted concentration of half-maximal effect; % is set by controls: 0 for no effect and ±100 for the full control effect
Target sequence (P15428 whole entry, looked up): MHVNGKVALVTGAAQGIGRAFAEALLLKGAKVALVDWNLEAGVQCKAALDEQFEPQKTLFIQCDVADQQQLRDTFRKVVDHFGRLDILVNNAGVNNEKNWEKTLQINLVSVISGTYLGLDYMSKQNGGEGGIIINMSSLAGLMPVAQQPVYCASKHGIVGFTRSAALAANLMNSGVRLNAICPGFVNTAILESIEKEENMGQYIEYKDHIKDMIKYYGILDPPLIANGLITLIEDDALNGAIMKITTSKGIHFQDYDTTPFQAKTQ
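20 nM HPGD preincubated 15 min at room temperature with compound in 50 mM Tris-HCl pH 8, 0.01% Tween 20. Started with 1 mM NAD+ and 30 uM prostaglandin E2; NADH fluorescence (360/450 nm) read 5 times over 30-s intervals, last minus first.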
HTT aggregate = mutant huntingtin aggregation inhibition; Potency, µM (top dose mostly 46.1 µM), inactives show top-dose activity change, negative = inhibition, hits mostly inhibitors; PC12 HttQ103-GFP aggregates, Acumen cytometry, 40 h; AID 1688; 1.1% of 220,000 active; note: potency is the fitted concentration of half-maximal effect; % is set by controls: 0 for no effect and ±100 for the full control effect; nearly all actives have a fitted effect of over 60% in size
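Ecdysone-promoter PC12 model expressing HTT exon 1 Q103 fused to GFP, induced by tebufenozide at 100 nM final. Compounds titrated; aggregates sized 1–25 µm scored on a 488 nm laser cytometer.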
ALDH1A1 block = inhibitors of human aldehyde dehydrogenase 1A1; AID 1030; P00352; Potency, µM (doses to about 75.3 µM), inactives show at the top dose activity, negative = inhibition, usual class: inhibitors; 7.3% of 220,000 active; Purified ALDH1A1, NADH fluorescence, propionaldehyde substrate; active = well fitted inhibition curve with a large enough effect, not every such curve was filed as active; inconclusive = small, poorly fitted or top-dose-only effect, or another doubt; inactive = no such curve, though single readings can be large or run the other way;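 note: potency is the fitted concentration of half-maximal effect; plate controls were no enzyme wells and a reference inhibitor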
GoLoco inh red = blocks human Gai1 binding to RGS12 GoLoco peptide, red readout | P63096 | Gai1:RGS12 GoLoco peptide FP, rhodamine, 10 min | Potency, µM (titrated, usually from 61.6 µM), for inactives: top-dose activity, negative = inhibition, actives largely listed as inhibitors | 0.44% of 230,000 active; active = well fitted inhibition curve with a large enough effect, not every such curve was filed as active; inactive = no such curve, though single readings can be large or run the other way; note: potency is the fitted concentration of half-maximal effect; % is set by controls: 0 for no effect and ±100 for the full control effect; nearly all actives have a fitted effect of over 30% in size
Target sequence (P63096 whole entry, looked up): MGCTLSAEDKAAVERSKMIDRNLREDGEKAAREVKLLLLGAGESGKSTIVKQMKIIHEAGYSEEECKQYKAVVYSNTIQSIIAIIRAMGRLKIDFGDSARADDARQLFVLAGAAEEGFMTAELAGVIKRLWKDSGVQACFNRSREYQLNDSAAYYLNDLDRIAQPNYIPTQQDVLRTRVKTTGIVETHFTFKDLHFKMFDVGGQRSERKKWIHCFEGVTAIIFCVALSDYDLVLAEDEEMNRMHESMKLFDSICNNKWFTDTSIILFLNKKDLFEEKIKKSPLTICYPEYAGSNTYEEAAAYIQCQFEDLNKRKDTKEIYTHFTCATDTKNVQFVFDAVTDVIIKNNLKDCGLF
HTT ATP protect = protects HTT-Q103 PC12 cells, measured by ATP; PC12 HTT-Q103 induced, cytoprotection, ATP luminescence, 40 h; AID 1471; Potency, µM (titrated, usually from 56.4 µM), inactives show cytoprotection (ATP increase), actives largely listed as activators; 0.14% of 230,000 active; note: potency is the fitted concentration of half-maximal effect; % of control where 0% means no effect; nearly all actives have a fitted effect of over 45% in size
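Huntington model: PC12 line, ecdysone-inducible HTTQ103 exon1–GFP, tebufenozide 100 nM. Test articles in a dose series. Endpoint luminescence from cellular ATP.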
PNC assembly inh = inhibitors of perinucleolar compartment assembly; PC3M PTB-GFP, PNC prevalence imaging, 16 h; hits give low values; activity change (PNC), negative = inhibition, % at 10 µM; 3.1% of 140,000 active; AID 2417;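 active = readout at or below -70, meaning at least 70% loss of cells showing the perinucleolar compartment, a nuclear body marking cancer cells; inconclusive = readout between -30 and a set limit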;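 note: plate controls were DMSO wells for no effect and camptothecin positive control wells for full effect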
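PC3M cells stably expressing PTB-GFP, 750–1000 cells/well, treated 16 h at 37 °C with compound (23 nl of library stock), in duplicate. After paraformaldehyde fixation and Hoechst stain, imaged at 20x; PNC prevalence scored by image analysis.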
The depositor's hits bear a star; ? = inconclusive; nt = not tested or not shown; [ ] = another dose, or the depositor's remark. Unless noted, calls come from the whole dose curve; as a rule, active = well fitted curve in the direction sought with a large enough effect; inconclusive = small, poorly fitted or top-dose-only effect, or another doubt; inactive = no such curve, though single readings can be large; an effect the other way counts as inactive or inconclusive.

SMILES	HPGD block	HTT aggregate	ALDH1A1 block	GoLoco inh red	HTT ATP protect	PNC assembly inh
Cc1oc(-c2ccccc2Cl)nc1CSCC(=O)N1CCCC1	-16%	-10%	?	6%	13%[10 µM]	-109*
O=C(O)/C=C/C(=O)c1ccc(O)cc1	nt	-1%[9.22 µM]	14µM*	-8%	0%[10 µM]	nt
CS(=O)(=O)N1CCN(c2ccc(NC(=O)CSc3ccc(Cl)cc3)cc2)CC1	-10%	24%	0%	15%	-10%	12
Cc1ccc2oc(=O)c(/C=C(\O)c3ccccc3)nc2c1	nt	-15%	?	6%	44%	nt
CCOC(=O)c1oc2cccc(O)c2c1C	-13%	-28%	-3%	-12%	-14%	33
CCc1c(C)nc(Nc2nc(C)c3ccc(OC)cc3n2)[nH]c1=O	-4%	5%	2.2µM*	2%	0%[10 µM]	-27
Cc1ccc2c(c1)NCC(C(=O)NC1CCCCC1)O2 (stereo not given)	13µM*	2%	-8%	-9%	-3%	?
COc1ccc(C2NCCc3sccc32)cc1 (stereo not given)	nt	-2%[9.22 µM]	6%	2%	-17%	nt
CCC(=O)Nc1cccc(NC(=S)NC(=O)c2ccc(C)cc2)c1	nt	7%[9.22 µM]	13µM*	12%	2%[10 µM]	nt
CC(=C/c1ccco1)/C=N/NC(=O)Cc1cccn1C	-26%	?	25µM*	0%	-5%[1.9 µM]	42
CCCc1nnc(NC(=O)c2ccc(N3C(=O)C4C5C=CC(C5)C4C3=O)cc2)s1 (stereo not given)	-18%	14%	-5%	-12%	-6%	3
C/C(N)=C(/C#N)C(=O)CSc1nnnn1-c1ccc(C)cc1C	-12%	?	?	9%	-21%	-133*
O=C1C2C3C=CC(C3)C2C(=O)N1c1ccc2ccccc2n1 (stereo not given)	-18%	21%	-5%	2%	-8%[10 µM]	?
C=CCn1c(NC(=O)c2ccccc2Cl)c(C#N)c2nc3ccccc3nc21	?	16µM*	?	43%	-45%	-9
CC1(C)CC(=O)C(C=Nc2cccnc2/N=C/C2=C(O)CC(C)(C)CC2=O)=C(O)C1	nt	0%	2.2µM*	8%	-21%	nt
Cc1ccc2nc(NC(=O)c3ccc(NS(=O)(=O)c4cccs4)cc3)sc2c1	?	-5%	?	3%	20%[10 µM]	-25
COc1ccc(/C(C)=C2\SC(=S)N(CCC(=O)O)C2=O)cc1	-27%	10%	-9%	15%	11%	21
COC(=O)c1ccc(NC(=O)CSc2nnc(-c3ccncc3)n2N)cc1	-26%	-4%	25µM*	-4%	-10%[0.074 µM]	-17
O=C(c1ccco1)N1CCN(C(c2ccc(F)cc2)c2nnnn2Cc2cccs2)CC1 (stereo not given)	-4%	1%	?	-6%	8%	4
CC1CCN(C(=O)c2ccc(CSc3nc4ccncc4n3Cc3ccc(F)cc3)cc2)CC1	0.79µM*	?	-8%	-5%	nt	7
CCN(c1cccc(C(F)(F)F)c1)S(=O)(=O)c1ccc2c(c1)CCN2C(C)=O	-1%	?	9%	-16%	7%	-98*
CC(C)Cn1c(=O)c(-[n+]2ccccc2)c([O-])c2ccccc21	nt	-2%	2.8µM*	5%	26%	nt
CC(C)(C)c1ccc(O)c(O)c1	10µM*	nt	0.89µM*	-12%	-142%	nt
O=C(O)CCC(=O)c1ccc2sc3ccccc3c2c1	-15%	nt	-6%[13.5 µM]	5%[14.2 µM]	-5%[10 µM]	nt
CCCCc1ccc(NC(=S)N2CCCC(C)C2)cc1 (stereo not given)	nt	5%	?	1%	-25%	nt
SMILES	HPGD block	HTT aggregate	ALDH1A1 block	GoLoco inh red	HTT ATP protect	PNC assembly inh
COc1cccc(NC(=O)NC(C)C2CC3CCC2C3)c1 (stereo not given)	nt	8%[9.22 µM]	5µM*	1%	-68%	nt
N#Cc1c(-c2cccs2)cc(C2CC2)nc1SCC(N)=O	?	-8%	?	7%	-7%	23
CC(C)C[C@@H](CC(=O)N[C@H](CC(=O)N[C@@H]1CCCC[C@H]1C(=O)N[C@H](CC(=O)N[C@@H](CCC(=O)O)CC(=O)O)Cc1c[nH]c2ccccc12)C(C)C)NC(=O)[C@@H]1CNCC[C@H]1N	-7%	nt	-15%	3%	0%[1.9 µM]	nt
COc1ccc(CCN2C(=O)CC(NC34CC5CC(CC(C5)C3)C4)C2=O)cc1OC (stereo not given)	nt	-2%	10µM*	1%	13%	nt
O=C(Cn1nc(-c2ccccc2Cl)ccc1=O)Nc1ccccc1-c1ccccc1	nt	4%[9.22 µM]	0%	0%	-11%[10 µM]	nt
CC(C)c1ccc(NCCC(=O)c2cccs2)cc1	-11%	28%	2.8µM*	2%	24%[10 µM]	?
CN(C)C(=O)c1cc(C(=O)c2ccccc2Cl)c[nH]1	nt	10%	7.9µM*	4%	16%[10 µM]	nt
CCCCOc1c(Br)cc(/C=N/O)cc1OCC	-8%	-19%	?	10%	2%[1.9 µM]	9
CN(C1CCCCC1)S(=O)(=O)c1ccc(NC(=O)c2ccc(Br)o2)cc1	-28%	22µM*	?	-3%	1%[10 µM]	-27
O=C(Nc1ccc2c(c1)OCCO2)c1ccc(Br)o1	28µM*	12%	?	16%	-66%	70
COc1ccc(NS(=O)(=O)c2ccc(Oc3ncccn3)cc2)cc1	-4%	11µM*	4%	9%	-35%	?
CC(=O)OC[C@@H]1O[C@H](C/C=N\O[C@@H](C)c2cc(-c3c(C)cc(C)cc3C)no2)C=C[C@@H]1OC(C)=O	nt	nt	-4%[13.5 µM]	nt	9%[10 µM]	nt
Cc1nc(-c2ccc(NS(C)(=O)=O)cc2)cs1	16µM*	3%	12%	7%	-26%[0.074 µM]	-80*
Cc1cc(=O)oc(C)c1C(=O)NC1CCCCCCC1	nt	-2%	?	1%	18%[10 µM]	nt
COCCN(CCOC)C(=O)c1ccc(Cc2nc3ccccc3[nH]2)cc1	-12%	nt	-8%	nt	nt	nt
CCn1c(SCc2nc3ccccc3nc2C)nnc1-c1cccs1	-7%	-11%	0%	14%	-10%[10 µM]	5
O=C(COc1ccc(Cl)cc1)NC1=NN(c2ccccc2)C(=O)C1	-7%	11%	5%	-1%	14%[1.9 µM]	0
Cc1[nH]c2ccccc2c1/C=N/NC(=O)c1cc(C(C)C)[nH]n1	nt	-10%[9.22 µM]	nt	4%	28%[10 µM]	nt
CCOC(=O)C1(N(CC)CC)Sc2cc(C)ccc2NC1=O (stereo not given)	-22%	13%	?	6%	-36%	-8
CCOC(=O)c1nnn(-c2nonc2N)c1CSc1ccc(C)cc1	-23%	8%	4.5µM*	2%	6%	3
COc1ccc(C(=O)Nc2n[nH]c(-c3ccncc3)n2)cc1	-8%	0%	-1%	6%	-29%	23
